The results in this text go back to PubChem BioAssay.

A short description of experiment [1]: stimulators of insulin release from INS-1E, primary screen, cell-based, 5 mM glucose, NPC library (AID 1117329;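 active means compound raises insulin release from rat beta cells at 5 mM glucose, no numeric limit stated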). Particulars: rat INS-1E insulin secretion, at 10 µM, stronger effect = higher value.
Experiment [2] can be described thus: growth inhibition of GSK3B-pretreated HCT116 cells – cell-based, CellTiter-Glo, 0.2 to 20 µM (AID 1117336;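 active means compounds lowering colon cancer cell viability after pretreatment blocking the GSK3B kinase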). The following applies: HCT116 viability after GSK3B inhibitor, at 20 µM, stronger effect = higher value. (ATP-based viability assays read luminescence as a measure of living cells.)
A short description of experiment [3]: inhibition of endothelial tube formation, primary screen, imaging, VEGF stimulated, CD31 staining, tube area, NPC library (AID 1117340). The following applies: VEGF-stimulated ADSC/ECFC co-culture, at 10 µM, stronger effect = higher value.
A short description of experiment [4]: glucagon-like peptide 1 release enhancers, primary assay, NCI-H716 cell line, NPC library (AID 1117341;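 active means compound raises GLP1 secretion from the human gut endocrine cells, with no numeric limit stated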). The following applies: NCI-H716 cells, at 10 µM, stronger effect = higher value.
Experiment [5] is described as follows: HCT116 colon cancer cell growth inhibition, primary screen, CellTiter-Glo luminescence, NPC library (AID 1117342;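 active means compounds that lower survival of HCT116 colon cancer cells in the luminescence readout, no numeric limit stated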). The following applies: at 20 µM (top of the series).
Experiment [6] can be described thus: CellTiter-Glo luminescent readout of SW480 viability loss, NPC library primary (AID 1117343;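 active means compounds that lower viability of the colon cancer cells in the luminescence readout, with no numeric limit stated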). Particulars: CellTiter-Glo luminescence; at 20 µM (top of the series).
Experiment [7] is described as follows: decreased DLD-1 cellular survival, CellTiter-Glo luminescent readout, NPC compound collection, primary HTS (AID 1117346;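 active means compounds that lower survival of DLD-1 colon cancer cells in the luminescence readout, no cutoff given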). Particulars: DLD-1 viability, CellTiter-Glo luminescence; at 20 µM (top of the series).
In experiment [8] the target is 6-phosphogluconate dehydrogenase, decarboxylating (Homo sapiens) (UniProt P52209). As to the kind of experiment: 6PGD enzyme inhibitors, primary screen, biochemical, human, recombinant enzyme, NADPH absorbance (AID 1159550;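 active means at least 20% inhibition of 6-phosphogluconate dehydrogenase activity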). Particulars: recombinant 6PGD, NADPH absorbance 341 nm; at 10 µM; stronger effect = higher value.
Experiment [9] in a line: differential killing of epithelial or mesenchymal cells, primary screen, imaging, PC-3E GFP, TEM4-18 mCherry, co-culture (AID 1345086;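 active means compounds killing one labelled cell type while sparing the other, by normalised counts and ratio limits, not self-fluorescent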;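 on all read-outs here: cells exposed to compound for 72 h before imaging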;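 on red/green cell ratio (normalised): normalised mesenchymal count divided by normalised epithelial count so high means epithelial killing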). Particulars: imaging cell counts, at 1 µM; for red/green cell ratio (normalised): actives lie on both sides, counts scaled to control wells, 1 = unselective.
The mark [10] stands for this setting: measured here: epithelial PC-3E GFP cell survival.
Where [11] appears, read: measured here: mesenchymal TEM4-18 mCherry cell survival.

As a reminder, the inhibition is the drop in the measured response relative to a control, in per cent.

Each structure is given as a SMILES string. Calls of active or inactive are those of the source.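 How the source made its calls, unless noted: active means compound that reduces growth-factor-driven endothelial tube area in a mixed cell culture, no cutoff stated; inactive means the rest.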

Chain of 6-phosphogluconate dehydrogenase, decarboxylating (Homo sapiens) (P52209 whole entry, looked up): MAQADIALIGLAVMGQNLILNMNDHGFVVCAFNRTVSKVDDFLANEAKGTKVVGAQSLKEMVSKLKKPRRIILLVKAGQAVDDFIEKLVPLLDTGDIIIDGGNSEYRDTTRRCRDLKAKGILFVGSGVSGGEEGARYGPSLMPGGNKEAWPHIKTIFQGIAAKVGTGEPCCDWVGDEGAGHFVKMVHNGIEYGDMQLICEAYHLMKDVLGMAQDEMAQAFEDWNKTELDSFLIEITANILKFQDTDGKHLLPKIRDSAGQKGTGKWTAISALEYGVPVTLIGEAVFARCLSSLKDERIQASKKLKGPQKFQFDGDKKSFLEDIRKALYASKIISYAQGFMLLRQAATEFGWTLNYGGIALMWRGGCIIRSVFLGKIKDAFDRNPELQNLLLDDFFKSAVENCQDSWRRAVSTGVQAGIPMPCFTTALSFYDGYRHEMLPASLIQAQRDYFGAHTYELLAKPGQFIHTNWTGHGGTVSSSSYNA

For the molecule `CCn1cc(C(=O)O)c(=O)c2cc3c(cc21)OCO3`, in experiment [1], the insulin secretion stimulation was -1.3% (inactive). Besides, the viability decrease in [2] was -16% (inactive). Also, the tube area decrease in experiment [3] was 12.1% (inactive). Moreover, the GLP1 secretion stimulation in [4] was -1.5% (inactive). In addition, the inhibition of viability in experiment [5] was -19.5% (inactive). For the same molecule, the viability decrease (inhibition) in experiment [6] was 8.3% (inactive); in [7], 7.15% (inactive). Further, the inhibition in experiment [8] is 15.6% (inactive). For the same molecule, the red/green cell ratio (normalised) in [9] was 1.09 (inactive). In addition, the normalised cell number turned out to be 1.15 in [9] (setting [10]) and 1.25 in experiment [9] (setting [11]).
For the molecule `O=C1C(=O)c2ccccc2C(O)=C1C1CCC(c2ccc(Cl)cc2)CC1` (stereo not drawn), the insulin secretion stimulation in experiment [1] is 1.1% (inactive). In addition, the viability decrease in experiment [2] is 96.3% (active). The tube area decrease in [3] was 69.9% (active). Further, the GLP1 secretion stimulation in experiment [4] was 1.4% (inactive). In addition, in experiment [5], the inhibition of viability is 97.1% (active). The viability decrease (inhibition) in [6] was 144% (active); in [7] it was 99% (active). The inhibition in experiment [8] is 5.16% (inactive). Besides, the red/green cell ratio (normalised) in [9] is 0.91 (inactive). In addition, the normalised cell number in [9] (setting [10]) was determined as 1.07; in experiment [9] (setting [11]) it was 0.98.
In the case of `O=C1c2c(O)cccc2Cc2cccc(O)c21`, the insulin secretion stimulation in experiment [1] was 0.8% (inactive). In addition, the viability decrease in [2] is 38.5% (inactive). Moreover, the tube area decrease in [3] is 108% (active). Besides, the GLP1 secretion stimulation in experiment [4] was -2.2% (inactive). The inhibition of viability in experiment [5] was 30.9% (inactive). For the same molecule, the viability decrease (inhibition) in [6] was 61.6% (active); in experiment [7], 53.6% (active). Moreover, in experiment [8], the inhibition was -1.39% (inactive). Further, in experiment [9], the red/green cell ratio (normalised) was 0.95 (inactive). Moreover, the normalised cell number in experiment [9] (setting [10]) stood at 1.25; in experiment [9] (setting [11]), 1.19.
With `CCN(CC)C(=O)c1cccc(C)c1`, the insulin secretion stimulation in experiment [1] was 5% (inactive). The viability decrease in experiment [2] was 3.4% (inactive). Moreover, in [3], the tube area decrease was -44.2% (inactive). For the same molecule, in experiment [4], the GLP1 secretion stimulation was 2.9% (inactive). Besides, in experiment [5], the inhibition of viability was -3.2% (inactive). Moreover, the results for the viability decrease (inhibition) in experiment [6] and in experiment [7] were -14.3% (inactive) and 12.4% (inactive), respectively. Further, the inhibition in [8] was 9.21% (inactive). Besides, the red/green cell ratio (normalised) in experiment [9] is 1.18 (inactive). For the same molecule, the results for the normalised cell number in [9] (setting [10]) and in experiment [9] (setting [11]) were 1 and 1.19, respectively.
On to `O=C(O)CCC(=O)c1ccc(-c2ccccc2)cc1`, for which, in experiment [1], the insulin secretion stimulation was 1.1% (inactive). Moreover, the viability decrease in experiment [2] was -13% (inactive). Moreover, the tube area decrease in experiment [3] was 14.5% (inactive). In [4], the GLP1 secretion stimulation is 0.1% (inactive). For the same molecule, the inhibition of viability in experiment [5] is 12.7% (inactive). For the same molecule, the viability decrease (inhibition) is 13.6% (inactive) in experiment [6] and 0.4% (inactive) in experiment [7]. For the same molecule, the inhibition in experiment [8] is 8.67% (inactive). The red/green cell ratio (normalised) in experiment [9] was 1.07 (inactive). Besides, the normalised cell number in [9] (setting [10]) was 1.07; in experiment [9] (setting [11]) it was 1.15.
As for `CCCCOc1ccc(C(=O)CCN2CCCCC2)cc1`, in [1], the insulin secretion stimulation was 2.3% (inactive). Also, in experiment [2], the viability decrease was 55.8% (active). Besides, the tube area decrease in experiment [3] is 12.5% (inactive). Also, the GLP1 secretion stimulation in experiment [4] was -0.1% (inactive). In addition, in experiment [5], the inhibition of viability is 59.9% (active). The viability decrease (inhibition) in experiment [6] was 59.5% (active); in experiment [7], 31.3% (inactive). Further, the inhibition in experiment [8] is 9.17% (inactive). Moreover, the red/green cell ratio (normalised) in experiment [9] is 1.3 (inactive). Also, the normalised cell number stood at 1.09 in [9] (setting [10]) and 1.41 in experiment [9] (setting [11]).
For the molecule `CCN(CC)CCNC(=O)c1cc(S(C)(=O)=O)ccc1OC`, the insulin secretion stimulation in [1] was 0.1% (inactive). Moreover, the viability decrease in experiment [2] is -23.6% (inactive). For the same molecule, the tube area decrease in experiment [3] was 12% (inactive). The GLP1 secretion stimulation in experiment [4] is 0.7% (inactive). Further, the inhibition of viability in experiment [5] was 1.13% (inactive). In addition, the viability decrease (inhibition) is 10.9% (inactive) in experiment [6] and -4.3% (inactive) in [7]. Also, the inhibition in [8] was -8.37% (inactive). For the same molecule, the red/green cell ratio (normalised) in experiment [9] was 1.26 (inactive). Further, the normalised cell number worked out at 0.93 in experiment [9] (setting [10]) and 1.16 in experiment [9] (setting [11]).
Take `CCN(CC)C(=O)N1CCN(C)CC1`: the insulin secretion stimulation in experiment [1] was -1.8% (inactive). Further, the viability decrease in [2] was -3.6% (inactive). For the same molecule, in experiment [3], the tube area decrease was -3.8% (inactive). The GLP1 secretion stimulation in experiment [4] is 4.4% (inactive). Besides, the inhibition of viability in [5] is 5.3% (inactive). In addition, the viability decrease (inhibition) in [6] is 53.1% (active); in [7], -2.05% (inactive). Besides, the inhibition in [8] is 10.8% (inactive). Also, the red/green cell ratio (normalised) in experiment [9] was 1.18 (inactive). The normalised cell number in experiment [9] (setting [10]) came out at 1.2; in experiment [9] (setting [11]) it was 1.42.
